Reference: PubChem BioAssay AID977607 (Broad Institute, 2014)
Among all 1,500 compounds or so, about 460 (31%) were called active. Not shown: some 1% with an inconclusive outcome.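 How the source made its calls: active means curve reaches 40% activation over neutral controls at an AC40 no higher than the top valid tested concentration; inconclusive means no clear call, values can overlap the other calls; inactive means signal moving opposite to the expected increase, and the rest.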 The list is a sample of the results. Entries with a potency or affinity are not part of this list.

Assay: GLuc-reported insulin release enhancers, glucose-stimulated beta cells – cell-based, INS-1E, Gaussia luciferase, luminescence, cherry-pick, set 2, dose response (AID 977607);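 further: 0% = median of the plate neutral control wells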
Settings: INS-1E GLuc insulin secretion reporter, 2-3 h, stronger effect = higher value; at 35 µM, 100% = signal doubled over neutral wells unless noted

Max activation, inactive:
CC1=C(C(=O)N2CCOCC2)CC(CC(=O)NCCCN(C)C)C(=O)N1CCCN1CCCC1=O (configuration not stated) -20.9%
Cc1cc(Br)ccc1NC(=O)CN(C)C(=O)C1CSC2(C)CCC(=O)N12 (configuration not stated) -12.1% [at 0.015 µM, 100% = signal doubled over neutral wells]
COc1ccc(S(=O)(=O)N2CCc3ccccc32)cc1C(=O)Nc1cccnc1 -10.3% [at 3.8 µM, 100% = signal doubled over neutral wells]
O=S(=O)(c1ccc(Cl)nc1)N1CCc2ccccc21 -28.1%
COc1cc(C(=O)O)ccc1OCc1ccccc1 -15.4% [at 0.42 µM, 100% = signal doubled over neutral wells]
CCc1ccc(N(C2C=CS(=O)(=O)C2)S(=O)(=O)c2ccccc2)cc1 (configuration not stated) -8.85% [at 0.015 µM, 100% = signal doubled over neutral wells]
CCCc1nnc2c(N(C)S(=O)(=O)c3ccc(C)cc3)nc3ccccc3n12 -17% [at 0.005 µM, 100% = signal doubled over neutral wells]
COc1ccc(Nc2c3c(nc4ccccc24)CCC3)cc1 -16.4% [at 0.046 µM, 100% = signal doubled over neutral wells]
c1csc(CNc2nc(Oc3ccncc3)c3sccc3n2)c1 -17.1% [at 0.0016 µM, 100% = signal doubled over neutral wells]
CN1CCCCC(NC(=O)c2ccccc2)C1=O (configuration not stated) -13.5% [at 0.42 µM, 100% = signal doubled over neutral wells]
COc1ccc(S(=O)(=O)Nc2ccc3c(c2)OCO3)cc1OC -21.1%
Cc1cccc(C)c1-n1nnnc1C1(C)CCC(=O)N1Cc1cccs1 (configuration not stated) 25.2%
CCOc1cc(CNc2cccc3[nH]c(C)nc23)ccc1OC -11.6% [at 0.0016 µM, 100% = signal doubled over neutral wells]
CCN(CC)C(=O)Cn1cc(C(=O)C(=O)N2CCN(Cc3ccccc3)CC2)c2ccccc21 -19.3%
CC(=O)N1CCN(c2nnc(-c3ccc(C)cc3)c3ccccc23)CC1 -19.3% [at 3.8 µM, 100% = signal doubled over neutral wells]
Cc1ncc(N=Nc2ccc(F)cc2)c(-c2ccc(Cl)cc2)n1 105%
CC(=O)Nc1nc(NCc2ccccc2Cl)n(-c2ccccc2)n1 -19.9% [at 0.135 µM, 100% = signal doubled over neutral wells]
